{"source": "paper PMC9911399", "about": "“Two distinct binding modes provide the RNA-binding protein RbFox with extraordinary sequence specificity”", "binders": {"B1": {"name": "UACUGCC (DNA:RNA)", "RNA": "GGGAGACCGGAAUUCAGAUUGUCCUACUGCCUUAAAUCCCGUCGUAGCCACCA", "DNA 1": "CAATCTGAATTCCGGTCTCCC", "DNA 2": "TGGTGGCTACGACGGGATT"}, "B2": {"name": "CCGGCAC (DNA:RNA)", "RNA": "B1 RNA with U25C, A26C, C27G, U28G, G29C, C30A", "DNA 1": "CAATCTGAATTCCGGTCTCCC", "DNA 2": "TGGTGGCTACGACGGGATT"}, "B3": {"name": "CUGGUGA (DNA:RNA)", "RNA": "GGGAGACCGGAAUUCAGAUUGUCCCUGGUGAUUAAAUCCCGUCGUAGCCACCA", "DNA 1": "CAATCTGAATTCCGGTCTCCC", "DNA 2": "TGGTGGCTACGACGGGATT"}, "B4": {"name": "AGGAGUA (DNA:RNA)", "RNA": "B3 RNA with C25A, U26G, G28A, U29G, G30U", "DNA 1": "CAATCTGAATTCCGGTCTCCC", "DNA 2": "TGGTGGCTACGACGGGATT"}, "B5": {"name": "UAGUAGU (DNA:RNA)", "RNA": "B1 RNA with C27G, G29A, C30G, C31U", "DNA 1": "CAATCTGAATTCCGGTCTCCC", "DNA 2": "TGGTGGCTACGACGGGATT"}, "B6": {"name": "UCUCUCG (DNA:RNA)", "RNA": "B1 RNA with A26C, C27U, U28C, G29U, C31G", "DNA 1": "CAATCTGAATTCCGGTCTCCC", "DNA 2": "TGGTGGCTACGACGGGATT"}, "B7": {"name": "ACGUCAA (DNA:RNA)", "RNA": "B3 RNA with C25A, U26C, G28U, U29C, G30A", "DNA 1": "CAATCTGAATTCCGGTCTCCC", "DNA 2": "TGGTGGCTACGACGGGATT"}, "B8": {"name": "UUCCUAC (DNA:RNA)", "RNA": "B1 RNA with A26U, U28C, G29U, C30A", "DNA 1": "CAATCTGAATTCCGGTCTCCC", "DNA 2": "TGGTGGCTACGACGGGATT"}, "B9": {"name": "GAAAACG (DNA:RNA)", "RNA": "B1 RNA with U25G, C27A, U28A, G29A, C31G", "DNA 1": "CAATCTGAATTCCGGTCTCCC", "DNA 2": "TGGTGGCTACGACGGGATT"}, "B10": {"name": "GUCGGCU (DNA:RNA)", "RNA": "B1 RNA with U25G, A26U, U28G, C31U", "DNA 1": "CAATCTGAATTCCGGTCTCCC", "DNA 2": "TGGTGGCTACGACGGGATT"}, "B11": {"name": "GUCGGGC (DNA:RNA)", "RNA": "B3 RNA with C25G, G27C, U29G, A31C", "DNA 1": "CAATCTGAATTCCGGTCTCCC", "DNA 2": "TGGTGGCTACGACGGGATT"}, "B12": {"name": "GGGCUUG (DNA:RNA)", "RNA": "B3 RNA with C25G, U26G, G28C, G30U, A31G", "DNA 1": "CAATCTGAATTCCGGTCTCCC", "DNA 2": "TGGTGGCTACGACGGGATT"}, "B13": {"name": "AGGAGGC (DNA:RNA)", "RNA": "B3 RNA with C25A, U26G, G28A, U29G, A31C", "DNA 1": "CAATCTGAATTCCGGTCTCCC", "DNA 2": "TGGTGGCTACGACGGGATT"}, "B14": {"name": "GGCUUGU (DNA:RNA)", "RNA": "B3 RNA with C25G, U26G, G27C, G28U, A31U", "DNA 1": "CAATCTGAATTCCGGTCTCCC", "DNA 2": "TGGTGGCTACGACGGGATT"}, "B15": {"name": "GGGGGGC (DNA:RNA)", "RNA": "B3 RNA with C25G, U26G, U29G, A31C", "DNA 1": "CAATCTGAATTCCGGTCTCCC", "DNA 2": "TGGTGGCTACGACGGGATT"}, "B16": {"name": "GUCCGGC (DNA:RNA)", "RNA": "B1 RNA with U25G, A26U, U28C, C30G", "DNA 1": "CAATCTGAATTCCGGTCTCCC", "DNA 2": "TGGTGGCTACGACGGGATT"}, "B17": {"name": "AGGCUUG (DNA:RNA)", "RNA": "B3 RNA with C25A, U26G, G28C, G30U, A31G", "DNA 1": "CAATCTGAATTCCGGTCTCCC", "DNA 2": "TGGTGGCTACGACGGGATT"}, "B18": {"name": "CACCGGC (DNA:RNA)", "RNA": "B1 RNA with U25C, U28C, C30G", "DNA 1": "CAATCTGAATTCCGGTCTCCC", "DNA 2": "TGGTGGCTACGACGGGATT"}, "B19": {"name": "ACCAGGC (DNA:RNA)", "RNA": "B1 RNA with U25A, A26C, U28A, C30G", "DNA 1": "CAATCTGAATTCCGGTCTCCC", "DNA 2": "TGGTGGCTACGACGGGATT"}, "B20": {"name": "CCCCGGC (DNA:RNA)", "RNA": "B1 RNA with U25C, A26C, U28C, C30G", "DNA 1": "CAATCTGAATTCCGGTCTCCC", "DNA 2": "TGGTGGCTACGACGGGATT"}, "B21": {"name": "CGGCUUG (DNA:RNA)", "RNA": "B3 RNA with U26G, G28C, G30U, A31G", "DNA 1": "CAATCTGAATTCCGGTCTCCC", "DNA 2": "TGGTGGCTACGACGGGATT"}}, "note": "Changes are numbered by the printed parent chain; changes in the protein carry UniProt numbers. In all, about 16,000 sequences were measured (“ka relative to ugcaugu”: median about 0.096, highest 2% from about 0.35 on). The entries come from a sample that favours the highest values as a whole.", "data": [{"target": "T1, RBFOX1 RRM RbFoxmut (Fox-RRM*) (Homo sapiens, UniProt Q9NWB1 109-208, R118D;E147R;N151S;E152T)", "T1 sequence": "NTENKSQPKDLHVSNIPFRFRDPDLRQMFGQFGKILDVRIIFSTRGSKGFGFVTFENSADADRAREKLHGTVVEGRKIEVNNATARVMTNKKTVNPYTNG", "assay": "EMSA; HiTS-Eq, 1 nM pool, 10 min; buffer printed only for the single-RNA assays: 10 mM Tris pH 7.5, 150 mM NaCl, 3.4 mM EDTA, 0.001% NP-40, 30 C", "conditions": "tags: His6 N-terminal (pET28a); label: 5' 32P", "method_in_brief": "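These values rest on relative association constants, computed from read-count changes of each RNA species versus the control reaction and normalised to the cognate motif. Reads came from free RNA recovered by 8% native PAGE after purified RbFox RRM (wild type or mutant) at increasing concentrations was equilibrated for 10 min in 50 µL with 1 nM of a 5′-radiolabelled pool with 7 randomized nucleotides and DNA-annealed flanks.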", "values": [{"binder": "B1", "binding signal": "0.217 KA relative to UGCAUGU"}, {"binder": "B2", "binding signal": "0.0571 KA relative to UGCAUGU"}, {"binder": "B3", "binding signal": "0.0924 KA relative to UGCAUGU"}, {"binder": "B4", "binding signal": "0.168 KA relative to UGCAUGU"}, {"binder": "B5", "binding signal": "0.121 KA relative to UGCAUGU"}, {"binder": "B6", "binding signal": "0.0757 KA relative to UGCAUGU"}, {"binder": "B7", "binding signal": "0.0727 KA relative to UGCAUGU"}, {"binder": "B8", "binding signal": "0.0836 KA relative to UGCAUGU"}, {"binder": "B9", "binding signal": "0.0811 KA relative to UGCAUGU"}, {"binder": "B10", "binding signal": "0.116 KA relative to UGCAUGU"}, {"binder": "B11", "binding signal": "0.0929 KA relative to UGCAUGU"}, {"binder": "B12", "binding signal": "0.371 KA relative to UGCAUGU"}, {"binder": "B13", "binding signal": "0.118 KA relative to UGCAUGU"}, {"binder": "B14", "binding signal": "0.359 KA relative to UGCAUGU"}, {"binder": "B15", "binding signal": "0.0893 KA relative to UGCAUGU"}, {"binder": "B16", "binding signal": "0.116 KA relative to UGCAUGU"}, {"binder": "B17", "binding signal": "0.388 KA relative to UGCAUGU"}, {"binder": "B18", "binding signal": "0.0862 KA relative to UGCAUGU"}, {"binder": "B19", "binding signal": "0.0949 KA relative to UGCAUGU"}, {"binder": "B20", "binding signal": "0.0573 KA relative to UGCAUGU"}, {"binder": "B21", "binding signal": "0.431 KA relative to UGCAUGU"}]}]}
